Mtb bLac sens = beta-lactam sensitization of Mtb H37Rv, H37Rv | inhibition, % at 25 µM | M. tuberculosis H37Rv growth with meropenem, percent inhibition | 330,000 compounds, 0.27% hits; call rule not given here;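 note: growth measured after seven days incubation then overnight dye step; 0% = bacteria only wells and 100% = bacteria with antibiotic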
GDH-TPI inh = GDH-TPI coupling enzyme inhibitors, primary screen, artefact control for M. tuberculosis FBA inhibitor project, biochemical, absorbance, full deck; inhibition, % at 4.8 µM; AID 588335, 2011; GDH-TPI coupled enzyme counterscreen, NADH absorbance; 360,000 compounds, 1.2% hits; in the data active = inhibition above about 30%;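 note: 0% = DMSO wells and 100% = wells lacking the enzyme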
UGM FP inh = M. tuberculosis UGM enzyme inhibitors, primary screen, biochemical, fluorescence polarization, single point. UDP-galactopyranose mutase (Mycobacterium tuberculosis (strain ATCC 25618 / H37Rv)), …. purified UGM, fluorescence polarization probe displacement. inhibition, % at 10 µM. 320,000 compounds, 0.06% hits. AID 504406, 2011; in the data active = inhibition above about 10%, passing the limit was not always enough
FBA Mtb inh = Mtb FBA enzyme inhibitors, primary screen, biochemical, fluorescence, strain H37Rv; 360,000 compounds, 2.3% hits; Fructose-bisphosphate aldolase (Mycobacterium tuberculosis (strain ATCC 25618 / H37Rv)), …; inhibition, % at 1 µM; AID 588726, 2011; purified M. tuberculosis FBA, fluorescence read-out; in the data active = inhibition above about 27%;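 note: 0% = vehicle and 100% = reference inhibitor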
Target sequence (P9WQA3 whole entry, looked up): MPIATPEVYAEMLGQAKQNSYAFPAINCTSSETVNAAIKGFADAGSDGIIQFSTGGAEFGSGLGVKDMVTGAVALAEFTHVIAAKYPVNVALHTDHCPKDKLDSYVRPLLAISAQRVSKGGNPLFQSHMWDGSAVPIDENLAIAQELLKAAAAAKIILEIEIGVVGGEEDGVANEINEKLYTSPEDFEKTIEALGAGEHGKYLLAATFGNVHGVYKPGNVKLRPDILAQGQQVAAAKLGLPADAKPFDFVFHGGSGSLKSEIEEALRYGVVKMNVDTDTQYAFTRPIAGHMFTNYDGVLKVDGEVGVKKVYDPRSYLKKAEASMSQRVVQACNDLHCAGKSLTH
Rv3671c inh = Rv3671c serine protease inhibitors, primary screen, biochemical, fluorescence polarization, M. tuberculosis H37Rv | P9WHR9 | inhibition, % at 5.96 µM | 320,000 compounds, 0.048% hits | AID 2606, 2010; in the data active = inhibition above about 38%;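 note: extracellular domain of Rv3671c used as enzyme; 0% = enzyme with DMSO and 100% = no enzyme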
* hit, by the source's call; u = inconclusive; x = no result shown; + = active, no number. An excerpt weighted towards active compounds, which were near 3.5% of everything screened.

SMILES	Mtb bLac sens	GDH-TPI inh	UGM FP inh	FBA Mtb inh	Rv3671c inh
COc1ccc(-c2nc(C#N)c(NCc3ccco3)o2)cc1	41.9	-1.6	2.1	116.7*	6.2
CCC(=O)Oc1ccc2c(C)c(Cl)c(=O)oc2c1	-0.7	4.4	2.4	+	7.3
CC1S/C(=N/N=C/c2ccco2)N(Cc2ccc(F)cc2)C1=O (stereo not drawn)	-2.3	24.9	0.4	-1.9	3.6
Cn1c(/C(C#N)=C/c2ccc(O)cc2)nc2ccccc21	-5.5	35.8*	-2.3	-9.5	-10.6
C=CCn1ccc(=NC=C(C#N)C#N)c2ccccc21	5.1	26.9	35.7*	-18.0	1.5
COC(C/C=C\[C@H](O)[C@@H](C)OCc1ccccc1)OC	-9.8	-2.6	1.3	-2.8	5.7
COc1ccc(-n2c(SCC(N)=O)nc3sc4c(c3c2=O)CCN(C)C4)cc1	-2.0	34.6*	-1.1	35.5*	8.2
N=C1C(c2nc3ccccc3[nH]2)=C(O)CN1c1ccc(F)cc1	x	0.5	-2.6	2.9	-4.0
O=C(NC1CCCCC1)c1cccc(OCc2ccccc2)c1	u	2.7	1.6	2.7	5.3
Cn1nc([N+](=O)[O-])nc1Sc1nnnn1-c1ccc(C(=O)O)cc1	-9.8	-8.3	0.8	4.0	-4.4
Cc1cccn2c(=O)c3cc(C(=O)NC4CCCCC4)n(C)c3nc12	4.2	7.7	-3.2	5.1	-9.0
COc1ccc(C(=O)NCCCCCCNC(=O)c2ccc(OC)cc2)cc1	u	9.9	-1.9	5.6	9.3
Nc1c(S(=O)(=O)c2cccs2)c2nc3ccccc3nc2n1Cc1cccs1	-0.1	13.3	-1.3	119.1*	-32.5
Cc1cc(=O)oc2cc(NC(=O)c3cc(F)ccc3F)ccc12	-1.7	12.8	-0.6	7.3	0.8
COc1ccc(C(=O)/C=C/NCc2ccc(C)cc2)cc1	-2.8	44.1*	0.7	0.1	-6.6
CN(C)c1ccc(C(=O)Nc2nnc(C3=COCCO3)o2)cc1	90.2	41.5*	1.6	3.2	-7.7
CCOc1cccc(/C=C2/NC(=O)N(CC(=O)Nc3cccc(C)c3)C2=O)c1O	-8.4	25.5	-2.5	-2.2	-21.6
CC1CCCCC1NC(=O)C(C)N1C(=O)c2ccccc2C1=O (stereo not drawn)	0.6	2.8	-1.0	1.6	-4.6
CCc1ccc(C(O)c2ncc(-c3cccc(C)c3)[nH]2)cc1 (stereo not drawn)	x	-2.6	x	-1.1	x
CCOc1ccccc1Oc1coc2cc(OC)ccc2c1=O	-0.1	-15.6	1.2	-11.0	1.8
CN(C)c1ccc(/C=N/NC(=O)C(=O)/C=C2\NC3(CCCC3)Cc3ccccc32)cc1	6.6	31.3*	0.7	-5.6	9.7
Cc1ccc2[nH]c3c(=O)n(CCN4CCOCC4)cnc3c2c1	2.8	0.9	1.0	13.7	2.1
CCc1cc(=O)oc2c(CN3CCCC3)c(O)c(Cl)cc12	-11.7	25.9	1.4	+	4.5
COc1cc(/C=N/N=C(\N)c2nonc2N)cc(OC)c1O	-4.3	36.1*	-0.5	-2.5	8.7
CC12CCC(=O)N1C(C(=O)N1CCN(S(=O)(=O)c3cccc(Cl)c3)CC1)CS2 (stereo not drawn)	2.5	-6.4	0.8	1.1	-3.5
SMILES	Mtb bLac sens	GDH-TPI inh	UGM FP inh	FBA Mtb inh	Rv3671c inh
CC(C)(C)C(=O)/C(=C/c1ccncc1)n1cncn1	99.7	-3.1	1.8	0.8	5.0
Cc1ccc(/C=N/NC(=O)NC23CC4CC(CC(C4)C2)C3)o1	38.4	13.1	0.5	1.0	10.3
CCCn1c(=N)c(S(=O)(=O)c2ccc(F)cc2)cc2c(=O)n3ccccc3nc21	-1.3	4.5	-0.7	23.0	-10.6
Oc1ccc(C=NNc2nc3ccccc3s2)c(O)c1	x	32.3*	x	-1.4	x
COc1cccc(/C=C2\Oc3cc(OCC(=O)N4CCC[C@H]4C(=O)O)ccc3C2=O)c1	6.2	36.3*	1.8	1.1	-12.5
CS(=O)(=O)c1ccc2c(c1)sc1nc(=O)c(/C=C3/C=CC(=O)C(O)=C3)c(N)n12	4.0	17.3	-5.1	5.9	-3.2
Cc1cc(OCC(=O)NC2CCS(=O)(=O)C2)c2c3c(c(=O)oc2c1)CCC3 (stereo not drawn)	-2.4	3.4	2.8	22.9	-4.2
Nc1nc(=S)c2ncn(C3CCCCC3)c2[nH]1	x	30.7*	x	5.5	x
CCn1c(NC(=O)c2ccc(COc3ccc(C)cc3[N+](=O)[O-])o2)nc2ccccc21	69.7	31.8*	2.0	0.9	6.6

Screens as filed in PubChem BioAssay.
